Our source for the Potency values is PubChem BioAssay (Tox21).

Unmarked numbers belong to inactive results. Results filed as inconclusive are left out. Calls of active or inactive are those of the source. Unless noted, calls follow the shape of the full dose curve.

Experiment [1] can be described thus: Nuclear factor erythroid 2-related factor 2/antioxidant responsive element (Nrf2/ARE) small molecule agonists: qHTS cell viability counter screen in human keratinocytes (AID 1919968; active = well fitted curve in the direction sought with a large enough effect in the repeat runs; an effect the other way counts as inactive or inconclusive; also: nearly all actives have a fitted effect of over 55% in size). In outline:
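After a 5 h attachment period, ARE-reporter keratinocytes were dosed with compounds in DMSO and then cultured 23 h at 37 C. Cell viability came from CellTiter-Fluor signal read after a further 1 h.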

The nature of experiment [2]: Nuclear factor erythroid 2-related factor 2/antioxidant responsive element (Nrf2/ARE) small molecule agonists: luciferase reporter gene qHTS assay in human keratinocytes (AID 1919969). Also: nearly all actives have a fitted effect of over 35% in size. Also: potency is read from the fitted curve at half-maximal effect.
Experiment [3] addresses Gonadotropin-releasing hormone receptor (Homo sapiens) (UniProt P30968). Kind of experiment: Human gonadotropin-releasing hormone receptor (GnRHR) small molecule agonists, calcium flux assay in GnRHR-HEK293 cells (AID 1920063). Also: nearly all actives have a fitted effect of over 35% in size. The method, boiled down:
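We seeded human GnRHR-expressing HEK293 cells for 18 hours, loaded them with calcium dye for an hour at 37 C, added test compounds, and recorded fluorescence intensity kinetically for three minutes.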
In general terms: A change in cytosolic calcium serves as a functional read-out for many receptors and channels.

The target of experiment [4] is KiSS-1 receptor (Homo sapiens) (UniProt Q969F8). Kind of experiment: Human kisspeptin (KISS1R) small molecule agonists, calcium flux assay in KISS1R-HEK293 cells (AID 1920064; active = well fitted curve in the direction sought with a large enough effect in the repeat runs; an effect the other way counts as inactive or inconclusive). In outline: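 Kinetic calcium assay, 1 s sampling over 3 min at Ex/Em 480/540, in HEK293 cells engineered with human KISS1R; compounds delivered in DMSO after 1 h dye loading.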
The nature of experiment [5]: G protein-coupled receptor (GPCR) small molecule agonists, calcium flux assay: HEK293 wild type cell line counter screen (AID 1920065). The method, boiled down:
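Calcium-sensitive dye, loaded 1 h at 37 C into cells cultured 18 h, reports compound-evoked calcium release as fluorescence (Ex/Em 480/540), measured over 3 min. Agonist mode; 15-point titrations, triplicate.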

Experiment [6] can be described thus: p53 small molecule agonists, cell-based qHTS assay with human liver microsomes (AID 1963577).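 Also: p53 response element beta-lactamase reporter cells with liver microsomes plus NADPH.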 The method, boiled down: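 With metabolic activation: human liver microsomes (0.5 mg/mL final) plus NADPH (0.5 mg/mL final) added alongside compounds to p53RE-bla cells; 16 h 37 C exposure; beta-lactamase read by LiveBLAzer fluorescence.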
On the technique in general: In qHTS, concentration-response curves come from the screen itself.

Experiment [7] in a line: p53 small molecule agonists, cell-based qHTS assay with rat liver microsomes (AID 1963578). The method, boiled down:
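Metabolic activation by rat liver microsomes and NADPH, each 0.5 mg/mL final, added right after compounds to p53RE-bla reporter cells (4,000/well, plated 5 h earlier). 16 h at 37 C, then LiveBLAzer substrate for 2 h at room temperature in the dark; fluorescence read-out.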

A short description of experiment [8]: p53 small molecule agonists, cell-based qHTS assay with human liver microsomes: qHTS cell viability counter screen (AID 1963579). Also: nearly all actives have a fitted effect of over 45% in size. The method, boiled down:
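Metabolic activation used human liver microsomes and NADPH, both 0.5 mg/mL final, over 16 hours at 37 C on p53RE-bla cells (4,000/well). Cytotoxicity measured by CellTiter-Glo luminescence, 30 min at room temperature.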

Experiment [9] in a line: p53 small molecule agonists, cell-based qHTS assay with rat liver microsomes: qHTS cell viability counter screen (AID 1963580). Also: nearly all actives have a fitted effect of over 45% in size. In outline:
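In HCT-116 cells carrying a p53 response element-bla reporter, compounds were metabolically activated in situ by rat liver microsomes with NADPH over 16 h. Cell ATP content then served as the cytotoxicity measure.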

A short description of experiment [10]: p53 small molecule agonists, cell-based qHTS assay: qHTS cell viability counter screen (AID 1963581). Also: nearly all actives have a fitted effect of over 45% in size. In outline:
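Following 5 h attachment, HCT-116 p53RE-bla cells took up compound for 16 h at 37 C; the reporter was read with B/G FRET substrate (2 h RT), and viability then via CellTiter-Glo ATP luminescence.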

The nature of experiment [11]: p53 small molecule agonists, cell-based qHTS assay (AID 1963582; active = well fitted activation curve with a large enough effect in the signal ratio in the repeat runs, not every such curve was filed as active; the % refers to the signal ratio). In outline: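 In this cell-based concentration-response screen, a p53 response element drives beta-lactamase; cells received DMSO-borne compounds after 5 h culture and were incubated a further 16 h before FRET substrate development.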
Experiment [12] concerns the target 5-hydroxytryptamine receptor 2A (Homo sapiens) (UniProt P28223). Kind of experiment: 5-hydroxytryptamine receptor 2A (HTR2A) small molecule antagonists, cell-based qHTS assay (AID 1963586). Also: nearly all actives have a fitted effect of over 45% in size. The method, boiled down:
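Antagonist-mode intracellular calcium assay: DOI (4 nM) added after 5 min compound pre-incubation at room temperature to dye-loaded HTR2A-CHO cells. Fluorescence followed for 3 min, sampled every second.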

The target is the same in experiment [13]. Kind of experiment: 5-hydroxytryptamine receptor 2A (HTR2A) small molecule agonists, cell-based qHTS assay (AID 1963587). Also: nearly all actives have a fitted effect of over 30% in size. The method, boiled down: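 HTR2A-CHO cells, plated 18 h at 37 C/5% CO2, dye-loaded 1 h at 37 C; compounds in DMSO added by pin tool (agonist mode). Intracellular calcium flux read as kinetic fluorescence on FDSS over 2 min at 1 s intervals.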

The target of experiment [14] is Muscarinic acetylcholine receptor M1 (Homo sapiens) (UniProt P11229). Kind of experiment: Cholinergic receptor muscarinic 1 (CHRM1) small molecule agonists, cell-based qHTS assay (AID 1963589). Also: nearly all actives have a fitted effect of over 35% in size. Also: potency is read from the fitted curve at half-maximal effect. In outline: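 Measures agonist-induced intracellular calcium rise. Stable human CHRM1 CHO line, 1 h dye load at 37 C, compounds from DMSO, kinetic fluorescence read.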
A short description of experiment [15]: cAMP Responsive Elements (CRE) small molecule agonists, cell-based qHTS assay (AID 1963590). In outline:
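A CRE-responsive beta-lactamase reporter in HEK 293T cells was used. Treatment ran 3 h at 37 C; detection used LiveBLAzer B/G FRET substrate for 2 h at room temperature.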

Experiment [16] in a line: cAMP Responsive Elements (CRE) small molecule antagonists, cell-based qHTS assay (AID 1963591; active = well fitted inhibition curve with a large enough effect in the signal ratio in the repeat runs, not every such curve was filed as active; the % refers to the signal ratio). In outline:
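HEK293T cells carrying a CRE-driven beta-lactamase reporter receive compound and NKH477 (0.25 uM final) for 3 h. Fluorescence from LiveBLAzer B/G FRET substrate is read after 2 h at room temperature.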

The target of experiment [17] is Beta-2 adrenergic receptor (Homo sapiens) (UniProt P07550). Kind of experiment: Adrenergic beta2 receptor (ADRB2) small molecule antagonists, cell-based qHTS assay (AID 1963592). Also: series mostly up to about 92 µM; nearly all actives have a fitted effect of over 50% in size. In outline: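 Cells (CHO, stable ADRB2 overexpression) incubated 18-20hr at 37C; compounds added from DMSO; agonist mix (1nM isoproterenol, 100uM IBMX, 25uM Ro-20-1724) added; 0.5hr RT; d2-cAMP and anti-cAMP-cryptate added; 1hr RT; 665/615 nm read.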

The target in experiment [18] is D(2) dopamine receptor (Homo sapiens) (UniProt P14416). Kind of experiment: Dopamine D2 receptor (DRD2) small molecule agonists, cell-based qHTS assay (AID 1963594). Also: nearly all actives have a fitted effect of over 35% in size. In outline: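 HEK293 cells stably expressing DRD2 were cultured 24 h at 37 C, then given Ro20-1724 (0.1 mM final) and compounds for 10 min at room temperature. NKH477 (200nM) was then added for 30 min. cAMP was read by HTRF.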

For experiment [19] the target is unchanged. Kind of experiment: Dopamine D2 receptor (DRD2) small molecule antagonists, cell-based qHTS assay (AID 1963595; active = well fitted inhibition curve with a large enough effect in the signal ratio in the repeat runs, with a control signal flat; the % refers to the signal ratio). The method, boiled down:
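HEK293 cells stably expressing DRD2 were preincubated with 0.1 mM Ro20-1724, then with compound for 10 min at room temperature. Cells were stimulated with 200 nM NKH477 plus 12 nM quinpirole for 30 min, and cAMP was read by HTRF.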

KiSS-1 receptor (Homo sapiens), sequence (Q969F8 whole entry, looked up): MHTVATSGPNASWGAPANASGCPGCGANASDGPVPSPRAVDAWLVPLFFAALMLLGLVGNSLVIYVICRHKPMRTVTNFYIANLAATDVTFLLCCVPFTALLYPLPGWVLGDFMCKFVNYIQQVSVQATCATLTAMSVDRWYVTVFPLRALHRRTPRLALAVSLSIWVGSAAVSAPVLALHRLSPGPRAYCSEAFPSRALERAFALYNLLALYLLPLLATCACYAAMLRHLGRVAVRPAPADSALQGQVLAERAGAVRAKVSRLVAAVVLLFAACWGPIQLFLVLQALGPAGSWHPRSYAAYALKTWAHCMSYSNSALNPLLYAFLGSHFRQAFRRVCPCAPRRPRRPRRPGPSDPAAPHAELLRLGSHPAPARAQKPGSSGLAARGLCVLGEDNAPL
5-hydroxytryptamine receptor 2A (Homo sapiens), sequence (P28223 whole entry, looked up): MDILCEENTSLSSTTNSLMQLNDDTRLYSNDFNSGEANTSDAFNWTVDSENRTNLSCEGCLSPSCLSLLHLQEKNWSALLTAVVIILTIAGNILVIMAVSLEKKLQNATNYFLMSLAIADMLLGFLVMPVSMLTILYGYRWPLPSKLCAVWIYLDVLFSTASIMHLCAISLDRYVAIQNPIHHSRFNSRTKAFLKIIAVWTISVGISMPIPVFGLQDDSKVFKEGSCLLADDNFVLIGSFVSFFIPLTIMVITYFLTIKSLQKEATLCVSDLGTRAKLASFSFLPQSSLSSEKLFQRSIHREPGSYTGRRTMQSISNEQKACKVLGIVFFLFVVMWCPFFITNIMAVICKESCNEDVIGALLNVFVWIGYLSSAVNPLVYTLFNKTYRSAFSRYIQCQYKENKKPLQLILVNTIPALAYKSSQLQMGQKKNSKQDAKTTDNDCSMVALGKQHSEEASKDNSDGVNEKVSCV
D(2) dopamine receptor (Homo sapiens), sequence (P14416 whole entry, looked up): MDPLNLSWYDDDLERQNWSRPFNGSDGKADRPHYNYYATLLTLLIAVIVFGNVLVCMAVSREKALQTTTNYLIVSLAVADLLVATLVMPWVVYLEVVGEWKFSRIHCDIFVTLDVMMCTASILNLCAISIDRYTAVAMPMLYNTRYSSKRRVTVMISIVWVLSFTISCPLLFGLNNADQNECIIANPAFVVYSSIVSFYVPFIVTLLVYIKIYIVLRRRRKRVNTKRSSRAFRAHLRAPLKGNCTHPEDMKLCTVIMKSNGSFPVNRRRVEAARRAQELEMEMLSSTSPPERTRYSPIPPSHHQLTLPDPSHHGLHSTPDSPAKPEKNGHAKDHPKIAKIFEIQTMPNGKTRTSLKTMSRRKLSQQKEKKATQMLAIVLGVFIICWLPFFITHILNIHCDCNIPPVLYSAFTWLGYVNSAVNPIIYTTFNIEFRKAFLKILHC
Beta-2 adrenergic receptor (Homo sapiens), sequence (P07550 whole entry, looked up): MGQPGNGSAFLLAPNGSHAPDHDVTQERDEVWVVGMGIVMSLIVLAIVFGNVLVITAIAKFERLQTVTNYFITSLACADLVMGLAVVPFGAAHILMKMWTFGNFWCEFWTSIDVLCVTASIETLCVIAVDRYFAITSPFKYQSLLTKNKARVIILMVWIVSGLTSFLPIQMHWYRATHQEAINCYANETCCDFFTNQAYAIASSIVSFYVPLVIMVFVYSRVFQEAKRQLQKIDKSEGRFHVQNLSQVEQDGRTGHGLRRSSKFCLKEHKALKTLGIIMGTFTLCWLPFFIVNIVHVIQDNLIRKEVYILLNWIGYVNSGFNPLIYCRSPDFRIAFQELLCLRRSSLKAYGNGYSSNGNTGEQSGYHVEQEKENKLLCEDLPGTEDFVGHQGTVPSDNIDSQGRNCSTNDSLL
Gonadotropin-releasing hormone receptor (Homo sapiens), sequence (P30968 whole entry, looked up): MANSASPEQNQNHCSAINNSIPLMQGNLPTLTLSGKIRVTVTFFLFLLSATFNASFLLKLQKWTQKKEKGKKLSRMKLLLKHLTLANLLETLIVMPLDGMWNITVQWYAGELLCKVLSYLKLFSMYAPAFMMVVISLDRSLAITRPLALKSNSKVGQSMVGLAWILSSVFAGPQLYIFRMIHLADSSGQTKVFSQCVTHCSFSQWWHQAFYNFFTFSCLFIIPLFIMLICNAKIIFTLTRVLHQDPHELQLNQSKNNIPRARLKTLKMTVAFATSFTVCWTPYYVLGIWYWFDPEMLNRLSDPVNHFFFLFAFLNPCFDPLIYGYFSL
Muscarinic acetylcholine receptor M1 (Homo sapiens), sequence (P11229 whole entry, looked up): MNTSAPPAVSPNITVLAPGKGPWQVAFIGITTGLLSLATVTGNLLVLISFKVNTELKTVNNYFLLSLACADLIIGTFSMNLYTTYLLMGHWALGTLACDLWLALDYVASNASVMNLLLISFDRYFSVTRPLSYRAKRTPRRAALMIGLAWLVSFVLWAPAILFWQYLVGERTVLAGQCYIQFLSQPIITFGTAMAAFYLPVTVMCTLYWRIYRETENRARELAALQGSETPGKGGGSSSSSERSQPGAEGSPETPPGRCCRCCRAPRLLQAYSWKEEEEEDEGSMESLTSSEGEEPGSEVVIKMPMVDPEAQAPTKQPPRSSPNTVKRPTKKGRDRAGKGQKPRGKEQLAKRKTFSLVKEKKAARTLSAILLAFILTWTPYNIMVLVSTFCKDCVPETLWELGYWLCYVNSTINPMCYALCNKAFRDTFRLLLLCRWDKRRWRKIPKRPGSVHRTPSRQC

Take `Cc1ccc(N=Nc2c(O)ccc3ccccc23)c(C)c1`: the Potency entry in [1], in [3], in [4], in experiment [5], in experiment [6] and in experiment [7] was “inactive” in each case. For the same molecule, the Potency result in experiment [8], in experiment [9], in [10], in [11], in experiment [12] and in [13] was “inactive” in each case. The Potency result in experiment [14], in experiment [15], in experiment [16], in [17], in [18] and in experiment [19] was “inactive” each time. Further, in experiment [2], the Potency was 2.66 µM (active).

`CC(C)c1ccc2c(C(C)C)cc(C(C)C)c(S(=O)(=O)O)c2c1`: the Potency result in experiment [1], in experiment [2], in experiment [3], in experiment [4], in [5] and in [6] was “inactive” in each case. For the same molecule, the Potency entry in [7], in experiment [8], in experiment [9], in [10], in [11] and in [12] was “inactive” in each case. The Potency entry in experiment [13], in [14], in experiment [15], in experiment [16], in experiment [17] and in [18] was “inactive” throughout. Moreover, the Potency entry in [19] was “inactive”.

For the molecule `O=C(NCN1CCOCC1)c1cnccn1`, the Potency entry in experiment [1], in experiment [2], in experiment [3], in experiment [4], in [5] and in experiment [6] was “inactive” in each case. Besides, the Potency entry in experiment [7], in experiment [8], in experiment [9], in experiment [10], in [11] and in [12] was “inactive” each time. Further, the Potency entry in [13], in [14], in [15], in experiment [17], in experiment [18] and in experiment [19] was “inactive” each time.

For the molecule `O=C(O)c1cccc(C(F)(F)F)c1`, the Potency result in experiment [1], in experiment [2], in experiment [3], in experiment [4], in experiment [5] and in experiment [6] was “inactive” in each case. Besides, the Potency entry in experiment [7], in experiment [8], in [9], in [10], in experiment [11] and in experiment [12] was “inactive” in each case. For the same molecule, the Potency result in experiment [13], in [14], in experiment [15], in [16], in experiment [17] and in experiment [18] was “inactive” in each case.

As for `CCCCCCCCCCCCCCCCCCOCC(O)CO` (stereo not given), the Potency entry in experiment [1], in experiment [2], in experiment [3], in experiment [4], in [5] and in [6] was “inactive” each time. Also, the Potency entry in experiment [7], in [8], in experiment [9], in [10], in experiment [11] and in [12] was “inactive” throughout. For the same molecule, the Potency result in experiment [13], in experiment [14], in experiment [15], in experiment [16], in experiment [17] and in experiment [18] was “inactive” in each case.

Regarding `Cc1c(I)c(=O)n(-c2ccccc2)n1C`, the Potency entry in [1], in experiment [2], in experiment [3], in [4], in experiment [5] and in [6] was “inactive” throughout. The Potency entry in [7], in experiment [8], in experiment [9], in [10], in experiment [11] and in experiment [12] was “inactive” each time. Besides, the Potency result in experiment [13], in experiment [15], in experiment [16] and in experiment [19] was “inactive” each time. For the same molecule, in experiment [14], the Potency was 0.0379 µM (active).

With `Cc1cccc(C)c1NC(=O)CN1CCCCCC1`, the Potency result in [1], in experiment [2], in experiment [3], in [4], in [5] and in experiment [6] was “inactive” throughout. For the same molecule, the Potency result in [7], in experiment [8], in [9], in experiment [10], in [11] and in experiment [12] was “inactive” throughout. Further, the Potency result in experiment [13], in experiment [14], in experiment [16], in [17], in experiment [18] and in experiment [19] was “inactive” each time.

For `CC(=O)[O][Al][O]C(C)=O`, the Potency result in experiment [1], in experiment [2], in experiment [3], in experiment [4], in [5] and in experiment [6] was “inactive” throughout. In addition, the Potency entry in experiment [7], in experiment [8], in [9], in [10], in experiment [11] and in experiment [12] was “inactive” throughout. The Potency result in [13], in [14], in experiment [15], in experiment [16], in [18] and in [19] was “inactive” in each case.
